The values below come from PubChem BioAssay AID651815 (National Center for Advancing Translational Sciences (NCATS), 2012).

Each structure is given as a SMILES string. Hit rate of the full screen: of about 2,100 compounds, about 1,100 (52%) were called active. Inconclusive results (about 29%) are left out. Calls come from the whole dose curve; as a rule, active = well fitted inhibition curve with a large enough effect; inconclusive = small, poorly fitted or top-dose-only effect; inactive = no such curve, though single readings can be large or run the other way. So high a share suggests a set chosen from earlier hits. This is one part of the list.
% is set by controls: 0 for no effect and ±100 for the full control effect; potency is the fitted concentration of half-maximal effect.

Chain of DNA dC->dU-editing enzyme APOBEC-3F (Homo sapiens) (Q8IUX4 whole entry, looked up): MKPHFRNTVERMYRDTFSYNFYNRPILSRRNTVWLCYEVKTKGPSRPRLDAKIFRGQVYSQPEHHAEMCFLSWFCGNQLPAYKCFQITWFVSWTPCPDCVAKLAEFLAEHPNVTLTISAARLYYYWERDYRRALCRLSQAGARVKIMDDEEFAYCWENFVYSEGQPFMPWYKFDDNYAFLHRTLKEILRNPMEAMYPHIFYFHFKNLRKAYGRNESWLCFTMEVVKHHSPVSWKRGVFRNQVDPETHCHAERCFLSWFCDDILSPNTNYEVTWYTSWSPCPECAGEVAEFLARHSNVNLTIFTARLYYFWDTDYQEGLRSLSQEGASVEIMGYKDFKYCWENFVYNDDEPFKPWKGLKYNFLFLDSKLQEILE

This assay concerns the target DNA dC->dU-editing enzyme APOBEC-3F (Homo sapiens) (UniProt Q8IUX4). Kind of assay: qHTS for inhibitors of Vif-A3F interactions: Cherry picks counterscreen. Note: nearly all actives have a fitted effect of over 65% in size. The settings on record: HeLa A3F-eYFP/Vif cells, eYFP fluorescence, 24 h; series mostly up to 46.1 µM; activity, negative = inhibitor: at the top concentration. In a few lines: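 Rescue of Vif-driven A3F-eYFP degradation read as cellular eYFP fluorescence after 24 h compound exposure (several concentrations) in stable HeLa cells; MG132 (2 mM stock) as positive control.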
(In general: Quantitative high-throughput screening tests each substance at several concentrations.)
On to `CCOC(=O)c1sc(NC(=S)NC(=O)c2ccco2)nc1C`, for which the “activity, negative = inhibitor” value is 1.21% (inactive).
As to `CC(C)(C)C(=O)c1sc2nc(-c3cccs3)cc(C(F)(F)F)c2c1N`, the Potency is 1.84 µM (active).
`Cc1cc(N2CCN(c3ccc([N+](=O)[O-])c4cccnc34)CC2)c2ccccc2n1`: the Potency was 20.6 µM (active).
For `Cc1ccc2nc(/C(C#N)=C/c3ccc(-c4ccc(C(=O)OC(C)C)cc4)o3)[nH]c2c1`, the Potency is 8.2 µM (active).
As to `COc1ccc2c(C)cc(SCC(=O)N(C)C3CCS(=O)(=O)C3)nc2c1` (stereo unspecified), the “activity, negative = inhibitor” value was -25.5% (inactive).
As to `CCC(C)Sc1cccc(-c2nc3cc(C)ccn3c2NC2CCCCC2)c1` (stereo unspecified), the “activity, negative = inhibitor” value was -9.38% (inactive).
For `O=c1c2ccccc2sc2ccc(NCCCN3CCOCC3)cc12`, the Potency is 16.4 µM (active).
Consider `COc1cc(C(=O)N/N=C(\C)c2ccccn2)cc(OC)c1OC`, for which the Potency was 0.559 µM (active).
For `COc1cc(OC)c(OC)cc1/C=C1\CC(C)C/C(=C\c2cc(OC)c(OC)cc2OC)C1=O` (stereo unspecified), the Potency is 18.4 µM (active).
Turning to `CC(C)N1CCc2c(sc(NC(=O)c3cc4cc([N+](=O)[O-])ccc4s3)c2C(N)=O)C1`, the Potency is 23.1 µM (active).
On to `CC[n+]1c(/C=C/N(C)c2ccccc2)oc2ccc(F)cc21`, for which the Potency is 17.7 µM (active).
Regarding `COc1ccc(-c2ccc3c(c2)S(=O)(=O)c2cccc(C(=O)NCCOc4ccccc4)c2C3=O)cc1OC`, the Potency was 14 µM (active).
In the case of `COc1ccc2c(c1)N(C)/C(=C/c1cccc[n+]1C)S2`, the Potency is 14 µM (active).
As for `Cc1ccc(NC2=C(Cl)C(=O)N(C3CCCCC3)C2=O)cc1`, the “activity, negative = inhibitor” value is -2.36% (inactive).
Turning to `Cc1c(NC(=O)c2csc3c2CCCC3)c(=O)n(-c2ccccc2)n1C`, the “activity, negative = inhibitor” value is 9.75% (inactive).
Regarding `CN(C)c1ccc(/C=C/C=C/c2ccnc3ccccc23)cc1`, the Potency was 3.66 µM (active).
For `CCSc1ncc(Cl)c(C(=O)N2CCN(c3ccccc3OC)CC2)n1`, the Potency is 2.06 µM (active).
`O=C1c2cccc3c(N4CCCCC4)ccc(c23)C(=O)N1c1cccc(O)c1`: the Potency was 3.66 µM (active).
In the case of `CC(C)(C)c1ccc(-c2csc(NC(=O)CN3C(=O)NC4(CCCCC4)C3=O)n2)cc1`, the “activity, negative = inhibitor” value was -14.8% (inactive).
Consider `COc1ccc2nc3ccccc3nc2c1NC(=O)c1ccc(Br)cc1`, for which the Potency was 16.4 µM (active).
For `Cc1cc(C)c(S(=O)(=O)Oc2ccccc2[N+](=O)[O-])c(C)c1`, the Potency was 6.27 µM (active).
For `Cc1ccc(NC(=O)c2ccc([N+](=O)[O-])s2)cc1S(=O)(=O)N1CCOCC1`, the “activity, negative = inhibitor” value was -22.5% [at 36.9 µM] (inactive).
For the molecule `Cc1ccc(N=C2NC(=O)/C(=C/c3cccn3C)S2)cc1`, the Potency is 15.8 µM (active).
The same measure, in the same setting: for `CN(C)c1ccc(C2C=C(c3ccccc3)Nc3nnnn32)cc1` (stereo unspecified) the value was 16.4 µM (active).
Turning to `Cc1nc2c3ccccc3n(Cc3ccccc3F)c2s1`, the Potency was 17.7 µM (active).
With `CCSc1nc2ccccc2n1C(=O)/C=C/c1ccc(OC)c(OC)c1`, the Potency was 4.98 µM (active).
Turning to `COC(=O)C1=COC(C)C2CN3CCc4c([nH]c5cc(OC)c(OC)cc45)C3CC12` (stereo unspecified), the “activity, negative = inhibitor” value is -28.4% (inactive).
In the case of `CCOc1ccccc1Oc1nc(C)nc2c1oc1ccccc12`, the Potency was 2.31 µM (active).
Consider `C=CCNC(=S)N/N=C/c1ccc(C)cc1C`, for which the “activity, negative = inhibitor” value is -7.51% (inactive).
As to `Cc1ccc(NC(=O)/C(C#N)=C\c2ccc(-c3ccc(Cl)cc3)o2)c(C)c1`, the Potency is 13 µM (active).
`O=C(Nc1ccc(Cl)cn1)c1cccc(S(=O)(=O)N2CCCCCC2)c1`: the “activity, negative = inhibitor” value was 6.39% [at 36.9 µM] (inactive).
Consider `CC(=O)/C(N=Nc1cc(C)ccc1O)=C(\C)O`, for which the Potency was 16.4 µM (active).
On to `Cc1cc(=O)oc2cc(OCC(=O)N3c4ccccc4CC3C)ccc12` (stereo unspecified), for which the Potency is 3.53 µM (active).
In the case of `C[C@H]1CN([C@@H](C)CO)C(=O)Cc2cc(NC(=O)CCC(F)(F)F)ccc2O[C@H]1CN(C)S(=O)(=O)c1ccc(F)cc1`, the Potency was 12.5 µM (active).
As to `Cn1c(/C=C/c2ccc([N+](=O)[O-])o2)nc2ccccc2c1=O`, the Potency was 23.1 µM (active).
As to `O=C(Nc1nnc(-c2ccc3c(c2)CCCC3)o1)c1c(F)cccc1F`, the “activity, negative = inhibitor” value was 10.7% (inactive).
On to `C1=Cc2ccccc2/C1=C\c1cc2c3c(c1)CCCN3CCC2`, for which the Potency was 16.4 µM (active).
Take `CCOC(=O)/C=c1\s/c(=C\c2c(OC)ccc3ccccc23)c(=O)n1CC(=O)NCC1CCCO1` (stereo unspecified): the Potency was 4.61 µM (active).
For `CCN1C(=O)/C(=C/C=C2\N(CC)c3cc(S(=O)(=O)N(C)C)ccc3N2c2ccccc2)SC1=S`, the Potency was 6.27 µM (active).
In the case of `Cc1ccc2nc3c(cc(S(=O)(=O)c4ccccc4)c(=N)n3Cc3ccco3)c(=O)n2c1`, the “activity, negative = inhibitor” value is -23% (inactive).
For `COc1ccc(NC(=O)CSc2ccc3c4c(cccc24)C(=O)c2ccccc2-3)cc1`, the Potency was 14.6 µM (active).
As to `CCN(Cc1ccccc1)c1ccc(/C=C/c2nccc3ccccc23)cc1`, the Potency was 20.6 µM (active).
For the molecule `CN(C)CCNc1ccc2ncn3c4ccc(O)cc4c(=O)c1c23`, the Potency is 20.6 µM (active).
In the case of `O=[N+]([O-])c1ccccc1SNc1ccccc1`, the “activity, negative = inhibitor” value is -29% [at 36.9 µM] (inactive).
As to `Cc1ccc(N=Cc2c(O)n(-c3nccs3)c(=O)c3ccccc23)c(C)c1`, the “activity, negative = inhibitor” value is -8.48% (inactive).
Take `Cc1ccc(-c2nc(-c3cc4cccc(OCc5cccc(F)c5)c4oc3=O)no2)cc1`: the Potency was 23.1 µM (active).
Same read-out and setting: with `CCn1c(SCC(=O)c2c[nH]c3ccccc23)nnc1-c1cccs1` the figure was 18.4 µM (active); with `COc1cc(C(=O)Nc2ccc(C)cc2)c2ccccc2n1`, 1.77 µM (active).
For `CC(=O)c1cccc(-c2ccnc3c2CC(C(=O)NCc2ccc(F)c(F)c2)O3)c1` (stereo unspecified), the Potency is 3.96 µM (active).
Consider `CC(=O)c1sc2nc(-c3cccs3)cc(C(F)(F)F)c2c1N`, for which the Potency is 16.4 µM (active).
Consider `CCC(C)[C@H](NC(=O)N1CC(=O)Nc2ccccc21)C(=O)Nc1ccccc1C` (stereo partly specified), for which the Potency was 15.8 µM (active).
With `NC(=O)CSc1nc2c(sc3ccccc32)c(=O)n1CCCC(=O)NCC1CCCO1` (stereo unspecified), the “activity, negative = inhibitor” value is -9.59% (inactive).
On to `O=C1/C(=C/c2ccc(N3CCCC3)cc2)NC(=S)N1C1CC1`, for which the Potency is 14.6 µM (active).
Same read-out and setting: with `COC(=O)CCC(=O)NC(=S)Nc1sc(C)c(C)c1C(N)=O` the figure was 1.25 µM (active).
For the molecule `COc1ccc(-n2cc3c(-c4cccc(Br)c4)nnc(C)c3n2)cc1`, the “activity, negative = inhibitor” value is -21.6% (inactive).
On to `COc1ccccc1NC(=O)C1=C(C)Nc2nc3ccccc3n2C1c1cccs1` (stereo unspecified), for which the Potency was 1.4 µM (active).
As to `c1ccc2[nH]c(NN=C3CCCCCC3)nc2c1`, the “activity, negative = inhibitor” value was -14.5% (inactive).
On to `Nc1ccc2nc(-c3ccccc3)c(-c3ccccc3)nc2c1`, for which the “activity, negative = inhibitor” value is -17.6% [at 36.9 µM] (inactive).
On to `CC1(C)CCN2CCC(C)(C)c3c(O)ccc1c32`, for which the Potency is 14 µM (active).
On to `CC(=O)Nc1cccc(-c2ccnc3c2CC(C)(C(=O)Nc2cccc(C(C)=O)c2)O3)c1` (stereo unspecified), for which the Potency was 9.94 µM (active).
As to `CCOC(=O)c1c(NC(=O)c2ccc(S(=O)(=O)N3CCC(C)CC3)cc2)sc2c1CCN(C)C2`, the Potency was 18.4 µM (active).
`COc1ccc(S(=O)(=O)NN(C)c2nc(C(F)(F)F)nc3ccccc23)cc1`: the Potency is 11.2 µM (active).
As for `Cc1cccc(C(=O)Nc2nnc(C3=COCCO3)o2)c1`, the “activity, negative = inhibitor” value was -6.45% (inactive).
For the molecule `N#CC1=C2SCC(O)(c3ccccc3)N2C(=O)CC1c1ccccc1` (stereo unspecified), the Potency was 4.98 µM (active).
`CN(C)c1ccc(C=C2SC(=S)NC2=O)cc1`: the Potency was 7.04 µM (active).
With `CC1(C)Cc2nc3sc4c(=O)n(CC(=O)NCc5ccccc5)cnc4c3cc2CO1`, the Potency was 2.23 µM (active).
As for `CCCOc1ccccc1C1CC(=O)Nc2cc3c(cc21)OCO3` (stereo unspecified), the Potency was 3.96 µM (active).
Consider `Cc1csc(NC(=O)CCC(=O)N(CC(=O)NC2CCCC2)Cc2ccccc2)n1`, for which the “activity, negative = inhibitor” value is 3.75% (inactive).
As for `O=[N+]([O-])c1ccccc1S(=O)(=O)Nc1ccc(-c2ccc(N3CCOCC3)nn2)cc1`, the “activity, negative = inhibitor” value was -18.2% (inactive).
`Cc1cc(/C=C2\SC(=Nc3ccccc3)NC2=O)c(C)n1-c1ccc(S(N)(=O)=O)cc1`: the Potency is 1.98 µM (active).
With `CN(C)c1ccc(/C=C/c2ccnc3ccc(I)cc23)cc1`, the Potency was 6.51 µM (active).
For `Nc1c(C(=O)c2ccc(Cl)cc2)sc2nc3c(cc12)CCC3`, the Potency was 18.4 µM (active).
Same read-out and setting: for `CC1(C(=O)NCc2ccccc2)Cc2c(-c3cccc(C(N)=O)c3)ccnc2O1` (stereo unspecified) the value was 7.04 µM (active).
Take `CC(C)n1cnc2c(NCc3ccccc3)cc(N[C@H](C)CO)cc21`: the Potency is 14 µM (active).
`COc1ccc(-c2nnc(SCC(=O)NCc3ccccc3)nc2-c2ccc(OC)c(OC)c2)cc1OC`: the Potency is 5.17 µM (active).
Regarding `COc1ccc(C2C(C#N)=C(N)Oc3cc(N)ccc32)cc1OC` (stereo unspecified), the Potency was 12.5 µM (active).
Turning to `COc1cc(C2Nc3ccc4ncccc4c3C3=C2C(=O)CCC3)ccc1O` (stereo unspecified), the Potency is 7.04 µM (active).
Still for that read-out and setting: with `CCc1ccc2nc(SCC(=O)N3CC(=O)Nc4ccccc43)c(C#N)cc2c1` the figure was 14 µM (active).
Take `CCC(=O)NC(=S)Nc1cccc(Cl)c1N1CCCC1`: the “activity, negative = inhibitor” value is -20.3% (inactive).
With `FC(F)(F)c1ccccc1NC(=S)NN=C1CCCCCC1`, the “activity, negative = inhibitor” value is 5.84% (inactive).
Consider `COc1ccccc1NC1=NC(c2ccc(Cl)cc2)N=C(N)N1` (stereo unspecified), for which the Potency is 12.5 µM (active).
With `CCNC(=S)N/N=C(\C)c1ccc(N2CCOCC2)cc1`, the “activity, negative = inhibitor” value was -2.23% (inactive).
On to `Cc1ccc(NC(=O)Cc2ccc(-n3cccc3)cc2)c(C)c1`, for which the “activity, negative = inhibitor” value was 7.57% (inactive).
`COc1ccc(C)cc1NCc1cc(=O)oc2cc(-c3ccccc3)c(O)cc12`: the “activity, negative = inhibitor” value is -25.1% [at 36.9 µM] (inactive).
In the case of `COCCNC(=S)N/N=C(\C)c1ccc(OC(F)F)cc1`, the “activity, negative = inhibitor” value is 10.2% (inactive).
`COc1ccc2nc3sc(C(=O)Nc4cc(Cl)c(OC)cc4OC)cc3cc2c1`: the Potency was 4.11 µM (active).
With `CCOCCCNC(=O)/C(C#N)=C/c1ccc([N+](=O)[O-])o1`, the Potency was 20.6 µM (active).
Same read-out and setting: with `O=C(NCc1ccco1)c1cccc2c1C(=O)c1ccc(N3CCC(Cc4ccccc4)CC3)cc1S2(=O)=O` the figure was 20.6 µM (active).
`O=C(O)c1ccc(N/N=C/C(Br)=C/c2ccccc2)cc1`: the “activity, negative = inhibitor” value is -0.273% [at 36.9 µM] (inactive).
Take `COc1ccc(C)cc1Nc1c2c(nc3ccccc13)CCC2`: the Potency is 1.98 µM (active).
`O=C(NC1C/C(=N/O)c2cc3c(cc21)OCO3)C(F)(F)F` (stereo unspecified): the “activity, negative = inhibitor” value is 11.8% (inactive).
As to `O=C(N/N=C/c1ccc2c(c1)OCO2)c1cc(-c2ccco2)nc2ccccc12`, the Potency is 12.5 µM (active).
Take `Cc1nnc(N2C(=O)c3cccc4c([N+](=O)[O-])ccc(c34)C2=O)s1`: the Potency was 20.6 µM (active).
In the case of `Cc1ccc(/C=N/NC(=O)c2nc3nc(C)cc(C)n3n2)cc1`, the “activity, negative = inhibitor” value was 7.3% (inactive).
`Cc1cc(C)cc(C(=O)N2CC(=O)Nc3ccccc32)c1`: the Potency is 0.994 µM (active).
For the molecule `COc1ccc(N/C=C/C(=O)c2cc(OC)c(OC)c(OC)c2)cc1`, the Potency was 0.498 µM (active).
